{
  "source": "PubChem BioAssay (NCATS)",
  "note": "Activity calls are given as the source filed them. Calls come from the whole dose curve; as a rule, active = well fitted curve in the direction sought with a large enough effect; inconclusive = small, poorly fitted or top-dose-only effect, or another doubt; inactive = no such curve, though single readings can be large or run the other way.",
  "data": [
    {"target": "Methanococcus maripaludis chaperonin (MmCpn) (UniProt Q6LX38)", "sequence (Q6LX38 1-543)": "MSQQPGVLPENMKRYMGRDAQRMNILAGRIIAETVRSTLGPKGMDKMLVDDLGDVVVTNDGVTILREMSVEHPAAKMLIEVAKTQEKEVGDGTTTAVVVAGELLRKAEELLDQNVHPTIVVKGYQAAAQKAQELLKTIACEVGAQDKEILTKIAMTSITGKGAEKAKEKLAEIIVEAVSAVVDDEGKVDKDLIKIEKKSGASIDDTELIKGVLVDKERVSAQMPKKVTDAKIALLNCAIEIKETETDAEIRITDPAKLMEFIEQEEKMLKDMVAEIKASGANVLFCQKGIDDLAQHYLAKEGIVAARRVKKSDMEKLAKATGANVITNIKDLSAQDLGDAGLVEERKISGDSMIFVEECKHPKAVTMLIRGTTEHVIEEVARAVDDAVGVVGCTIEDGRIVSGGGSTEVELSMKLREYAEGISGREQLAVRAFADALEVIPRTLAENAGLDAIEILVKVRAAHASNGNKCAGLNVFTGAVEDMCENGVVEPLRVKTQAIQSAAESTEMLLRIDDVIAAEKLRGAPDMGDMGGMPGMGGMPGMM", "assay": "High-Throughput Screening for Modulators of Cytosolic Chaperonin Activity: MmCpn Primary Screen (AID 488978)", "conditions": "Purified MmCpn ATPase activity, ADP HTRF detection, 10 min; series mostly up to 76.9 µM", "excerpt": "Chaperonins are key components of the cellular chaperone machinery. These large complexes consist of two stacked 7-9 membered rings, each containing a central cavity. Substrates are folded within the cavity in an ATP-dependent manner. TRiC is a complex of eight different, essential proteins. As each of the genes encoding the eight subunits is essential for cell viability and no protocol has been developed to overexpress this enzyme to high levels, several groups have turned to the archaeal homolog of TRiC from Methanococcus maripaludis (MmCpn) as a model system for the study of the type II chaperonin family.\nMmCpn was kindly provided by the laboratory of Judith Frydman.\n1. Dispense 1.5 ul enzyme of either TriC at 100 nM or MmCpn at 50 nM final concentration.\n2. Transfer 23 nl of compound to plate, incubate 5 min at RT.\n3. 1.5 ul ATP at 30 uM at final concentration dispensed into plate.\n4. Incubate for 10 minutes at 37C (MmCPN), 30C (TriC).\n5. 3 ul of the Cisbio ADP Transcreener HTRF detection reagent prepared according to protocol dispensed into plate.\n6. Incubate for 5 minutes.\n7. Read using EnVision plate reader at Excitation = 320nm and Emission = 590nm, 665nm", "values": [
      {"molecule": "COc1ccc(Cc2nccc3cc(OC)c(OC)cc23)cc1OC", "outcome": "inactive"},
      {"molecule": "CC(C)OC(=O)C(C)(C)Oc1ccc(C(=O)c2ccc(Cl)cc2)cc1", "outcome": "inactive"},
      {"molecule": "O=c1cc(-c2ccc(O)cc2)oc2cc(O)cc(O)c12", "outcome": "inactive"},
      {"molecule": "NCCS", "outcome": "inactive"},
      {"molecule": "CC/C(=C(\\c1ccccc1)c1ccc(OCCN(C)C)cc1)c1ccccc1", "outcome": "inactive"},
      {"molecule": "CCCCCN(C)CCC(O)(P(=O)(O)O)P(=O)(O)O", "outcome": "inactive"},
      {"molecule": "O=C1NCC2(CCN(CCc3ccccc3)CC2)O1", "outcome": "inactive"},
      {"molecule": "Cc1cccc(C)c1OCC(C)N", "note": "(stereo unspecified)", "outcome": "inactive"},
      {"molecule": "CCn1cc(C(=O)O)c(=O)c2ccc(C)nc21", "outcome": "inactive"},
      {"molecule": "CC(C)(C)c1ccc(C(O)CCCN2CCC(C(O)(c3ccccc3)c3ccccc3)CC2)cc1", "note": "(stereo unspecified)", "outcome": "inactive"},
      {"molecule": "CCN(CC)CCNC(=O)c1ccc(N)cc1", "outcome": "inactive"},
      {"molecule": "COc1cccc(-c2cc(=O)c3ccccc3o2)c1N", "outcome": "inactive"},
      {"molecule": "CC(=O)c1ccc(S(=O)(=O)NC(=O)NC2CCCCC2)cc1", "outcome": "inactive"},
      {"molecule": "Clc1ccc(Cn2c(CN3CCCC3)nc3ccccc32)cc1", "outcome": "inactive"},
      {"molecule": "COc1ccccc1N1CCN(CCCNc2cc(=O)n(C)c(=O)n2C)CC1", "outcome": "inactive"},
      {"molecule": "O=C(O)CCc1nc(-c2ccccc2)c(-c2ccccc2)o1", "outcome": "inactive"},
      {"molecule": "CCN1CCC[C@H]1CNC(=O)c1cc(S(N)(=O)=O)ccc1OC", "outcome": "inactive"},
      {"molecule": "CC1=C(/C=C/C(C)=C/C=C/C(C)=C/C(=O)Nc2ccc(O)cc2)C(C)(C)CCC1", "outcome": "inactive"},
      {"molecule": "O=C(NCCN1CCOCC1)c1ccc(Cl)cc1", "outcome": "inactive"},
      {"molecule": "CN(C)CCC(c1ccccc1)c1ccccn1", "note": "(stereo unspecified)", "outcome": "inactive"},
      {"molecule": "CCN(CC)CCOC(=O)c1ccc(N)cc1", "outcome": "inactive"},
      {"molecule": "CC(=O)CCCCn1c(=O)c2c(ncn2C)n(C)c1=O", "outcome": "inactive"},
      {"molecule": "Clc1ccc(C(c2ccc(Cl)cc2)n2cc[n+](CC(OCc3ccc(Cl)cc3Cl)c3ccc(Cl)cc3Cl)c2)cc1", "note": "(stereo unspecified)", "outcome": "inactive"},
      {"molecule": "CC1(C)CCC2=C(O1)c1ccccc1C(=O)C2=O", "outcome": "inactive"},
      {"molecule": "O=C1NC(=O)C(c2ccccc2)(c2ccccc2)N1", "outcome": "inactive"},
      {"molecule": "NC(N)=Nc1nc(CSCC/C(N)=N/S(N)(=O)=O)cs1", "outcome": "inactive"},
      {"molecule": "CC(C)NCC(O)COc1cccc2[nH]ccc12", "note": "(stereo unspecified)", "outcome": "inactive"},
      {"molecule": "C[N+](C)(C)CC(=O)O", "outcome": "inactive"},
      {"molecule": "CCCCC1C(=O)N(c2ccccc2)N(c2ccccc2)C1=O", "outcome": "inactive"},
      {"molecule": "O=c1c(-c2ccc(O)cc2)coc2cc(O)ccc12", "outcome": "inactive"},
      {"molecule": "CC(=O)N[C@@H](CS)C(=O)O", "outcome": "inactive"},
      {"molecule": "CC(=O)O[C@]1(C(C)=O)CC[C@H]2[C@@H]3C=C(Cl)C4=CC(=O)[C@@H]5C[C@@H]5[C@]4(C)[C@H]3CC[C@@]21C", "outcome": "inactive"},
      {"molecule": "COC(=O)[C@@H]1[C@H]2C[C@H]3c4[nH]c5ccccc5c4CCN3C[C@@H]2CC[C@@H]1O", "outcome": "inactive"},
      {"molecule": "CCCNC(=O)NS(=O)(=O)c1ccc(Cl)cc1", "outcome": "inactive"},
      {"molecule": "CCN(CC)C(=O)c1ccc(O)c(OC)c1", "outcome": "inactive"},
      {"molecule": "C[N+](C)(C)CCCCCC[N+](C)(C)C", "outcome": "inactive"}
    ]}
  ]
}
